Measurements taken from PubChem BioAssay AID1835 (Johns Hopkins Ion Channel Center, 2009).
The whole screen tested about 2,400 compounds, of which about 750 (31%) were called active.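 Rule for the calls: active = median signal gain over dofetilide-blocked control wells reaching their mean plus 3 SD, so readout 1 at least 0; inactive = the rest.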 Some of the results follow.

molecular target: Voltage-gated inwardly rectifying potassium channel KCNH2 (Homo sapiens) (UniProt Q12809); test: hERG protection against dofetilide inhibition, confirmation, cell-based, thallium flux, duplicate retest, dofetilide IC70 (AID 1835); conditions: hERG cell line, FluxOR thallium flux, dofetilide-blocked; at 10 µM; hits give high values
Sequence (Q12809 whole entry, looked up): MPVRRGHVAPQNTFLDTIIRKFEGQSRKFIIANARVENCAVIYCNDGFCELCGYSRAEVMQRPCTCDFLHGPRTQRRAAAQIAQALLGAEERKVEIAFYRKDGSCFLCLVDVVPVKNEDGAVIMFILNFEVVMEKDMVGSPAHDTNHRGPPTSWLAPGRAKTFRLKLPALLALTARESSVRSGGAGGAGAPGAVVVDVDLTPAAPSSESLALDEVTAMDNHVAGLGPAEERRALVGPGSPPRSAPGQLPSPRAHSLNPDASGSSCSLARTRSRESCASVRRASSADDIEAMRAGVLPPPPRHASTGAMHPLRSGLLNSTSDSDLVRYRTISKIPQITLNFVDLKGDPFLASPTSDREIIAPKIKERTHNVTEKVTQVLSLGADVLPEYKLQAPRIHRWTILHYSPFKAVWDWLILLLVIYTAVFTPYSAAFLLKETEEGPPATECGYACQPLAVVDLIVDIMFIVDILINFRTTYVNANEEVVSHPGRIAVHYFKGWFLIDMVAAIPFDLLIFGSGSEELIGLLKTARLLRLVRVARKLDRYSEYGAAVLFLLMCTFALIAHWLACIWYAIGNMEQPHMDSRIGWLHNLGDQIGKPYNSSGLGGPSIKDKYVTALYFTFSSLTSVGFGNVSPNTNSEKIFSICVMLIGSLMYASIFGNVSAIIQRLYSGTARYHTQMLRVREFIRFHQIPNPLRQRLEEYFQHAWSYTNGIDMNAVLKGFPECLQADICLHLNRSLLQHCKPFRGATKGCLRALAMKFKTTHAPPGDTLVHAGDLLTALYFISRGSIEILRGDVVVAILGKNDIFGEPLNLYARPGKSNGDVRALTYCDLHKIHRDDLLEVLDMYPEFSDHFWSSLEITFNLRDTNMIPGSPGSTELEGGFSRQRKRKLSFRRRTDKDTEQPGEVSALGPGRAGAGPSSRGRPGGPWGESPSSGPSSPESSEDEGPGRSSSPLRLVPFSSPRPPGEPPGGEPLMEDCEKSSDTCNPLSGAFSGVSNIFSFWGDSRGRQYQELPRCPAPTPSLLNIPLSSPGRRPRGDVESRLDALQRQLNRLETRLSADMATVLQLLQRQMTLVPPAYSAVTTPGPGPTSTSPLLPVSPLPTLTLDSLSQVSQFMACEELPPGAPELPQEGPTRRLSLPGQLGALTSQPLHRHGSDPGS

Row | Compound | activity increase over dofetilide control, less the hit threshold
1 | O=C(COc1ccccc1)Nc1nnc(-c2ccc(Cl)s2)o1 | -9% (inactive)
2 | CCOC(=O)N1CCN(C(=O)COC(=O)c2cc(Cl)c(O)c(Cl)c2)CC1 | 5% (active)
3 | N=C1S/C(=C\c2ccco2)C(=O)N1c1nccs1 | -24% (inactive)
4 | Cc1cc(SCC(=O)c2cccc([N+](=O)[O-])c2)nc(=O)[nH]1 | -9% (inactive)
5 | O=C(Nc1ncc(Br)s1)C(Cc1ccccc1)n1cccc1 (centres undefined) | 22% (active)
6 | CCOC(=O)CC(=O)CSc1nc2c(C)c(C)ccc2cc1C | -7% (inactive)
7 | N#Cc1cc(-c2ccccc2)nnc1Oc1ccccc1 | -1% (inactive)
8 | CCn1c(O)c(N=NC(=O)CNC(=O)c2ccccc2F)c2ccccc21 | -7% (inactive)
9 | COc1cc(NS(=O)(=O)c2ccc(NC(=S)Nc3ccccc3)cc2)nc(OC)n1 | -26% (inactive)
10 | O=C(NCc1cccs1)C1CC(c2ccc(F)cc2)=NO1 (centres undefined) | -24% (inactive)
11 | CC(C)COn1c(=S)[nH]c2ccccc2c1=O | 18% (active)
12 | CCOC(=O)/C(C)=N/NC(=O)c1cccc([N+](=O)[O-])c1 | 3% (active)
13 | Cc1cc(C(F)(F)F)n(-c2ccc(N)cc2)n1 | -5% (inactive)
14 | O=C(O)c1cc(/C=N\O)ccc1OCc1ccccc1 | -9% (inactive)
15 | COc1ccc(Cn2c(O)cc(=O)[nH]c2=O)cc1 | -9% (inactive)
16 | Fc1cccc2sc(Nc3nc4c(F)cccc4s3)nc12 | 22% (active)
17 | Cc1cc(NC(=O)CSc2ccc3nnc(-c4cccs4)n3n2)no1 | -17% (inactive)
18 | Cc1cc(=S)[nH]c2c(C)cccc12 | 5% (active)
19 | O=C(NC(=S)N(CCO)Cc1ccccc1)c1cc(Br)ccc1Cl | 7% (active)
20 | CN(C)C(=O)c1cc(C(=O)c2ccc(Cl)cc2Cl)c[nH]1 | -4% (inactive)
21 | N#Cc1c(-c2ccc(Cl)cc2)cc(-c2cccs2)nc1SCC(=O)O | -22% (inactive)
22 | Cc1cccc(OCC(=O)NC2CCCc3ccccc32)c1C (centres undefined) | -11% (inactive)
23 | CCC(C)(C)C1CCc2c(sc(NC(=O)c3ccccc3C(=O)O)c2C#N)C1 (centres undefined) | 18% (active)

Row | Compound | activity increase over dofetilide control, less the hit threshold
24 | COc1cc(Cl)cc(C(c2c(C(=O)O)[nH]c3ccccc23)c2c(C(=O)O)[nH]c3ccccc23)c1O | -20% (inactive)
25 | O=C(N/N=C/c1cc([N+](=O)[O-])ccc1O)c1ccc(COc2ccc3c(c2)CCC3)o1 | -10% (inactive)
26 | Nc1ccc2c(c1)C(=O)C(=O)c1ccccc1-2 | 10% (active)
27 | Cc1ccc(CN2CCN(CC(=O)NC(C)c3ccc4c(c3)OCCO4)C2=O)cc1 (centres undefined) | -9% (inactive)
28 | CCOC(=O)c1c(C)[nH]c(=S)c(C#N)c1-c1ccc(Cl)cc1 | -5% (inactive)
29 | COc1cc(NC(=O)c2ccc3c(c2)OCO3)ccc1NC(=O)c1cccs1 | -22% (inactive)
30 | O=C(NC(=S)NCc1ccccc1)c1cccs1 | 23% (active)
31 | CCCCCOCC1CC(C/C(C)=N/Nc2nc(-c3ccccc3)cs2)C(=O)O1 (centres undefined) | -5% (inactive)
32 | CC12CCC(C/C1=N\N=C1\NC(=O)/C(=C\c3ccc(Cl)cc3)S1)C2(C)C (centres undefined) | -3% (inactive)
33 | Fc1cccc2sc(Nc3nnc(-c4ccco4)o3)nc12 | 3% (active)
34 | CCCN1C(=O)/C(=C/c2ccc(C)s2)NC1=S | 71% (active)
35 | CCOc1ccc(C(=O)Nc2ccccc2C(=O)O)cc1 | 3% (active)
36 | Cc1cc(C)n(-c2nc3sc4c(c3c(=O)[nH]2)CCCC4)n1 | -10% (inactive)
37 | O=C(NC(=S)NCCc1ccccc1)c1cccc(Cl)c1 | 4% (active)
38 | CC1(C)Cc2c(sc3[nH]c(=S)n(Cc4ccccc4)c(=O)c23)CO1 | -10% (inactive)
39 | O=[N+]([O-])C1=CC=C2C(=NC3(CCCCC3)N2O)C1=NC1CCCCC1 | -15% (inactive)
40 | COC(=O)c1ccnc(/C=N/O)c1 | -13% (inactive)
41 | O=C(COC(=O)c1cc(Br)ccc1O)Nc1cccnc1Cl | -14% (inactive)
42 | Cc1ccc(-n2c(=S)[nH]c3sc4c(c3c2=O)CCC4)cc1 | -1% (inactive)
43 | CCOc1ccc(NC(=O)CS(=O)CC(=O)NC2CCCc3ccccc32)cc1 (centres undefined) | -7% (inactive)
44 | O=C(Cc1ccc(Cl)cc1)Nc1cccc(-c2nnc(-c3ccco3)o2)c1 | -15% (inactive)
45 | CON/C=N/C(=S)Nc1ncc(C(F)(F)F)cc1Cl | 65% (active)
46 | OC(CCN1CCOCC1)c1ccccc1 (centres undefined) | -20% (inactive)

Row | Compound | activity increase over dofetilide control, less the hit threshold
47 | CC(C)(C)c1ccc(/C=C/C(=O)N2CCCCC2)cc1 | 5% (active)
48 | O=C1N2CCSC2=NC1(NS(=O)(=O)c1ccccc1)C(F)(F)F (centres undefined) | 5% (active)
49 | COc1ccc(N(CC(=O)N2CCN(Cc3ccccc3)CC2)S(C)(=O)=O)cc1OC | -3% (inactive)
50 | Fc1cccc(C2NN=C(c3ccccc3)S2)c1 (centres undefined) | -12% (inactive)
51 | CCC1(c2ccc(Cl)cc2)NC(=S)N(c2ccccc2)N1 (centres undefined) | 96% (active)
52 | COc1ccc(OC)c(NC(=O)C(=O)NNC(=O)C23CC4CC(CC(C4)C2)C3)c1 | 83% (active)
53 | COC(=O)c1sccc1NS(=O)(=O)c1ccc(F)cc1F | 2% (active)
54 | COc1ccc(N(CC(=O)N2CCN(Cc3ccccc3)CC2)S(C)(=O)=O)cc1 | -16% (inactive)
55 | CCCOc1ccc(C2NC(=S)NC(c3ccccc3)=C2C(=O)Nc2ccc(C)cc2)cc1OC (centres undefined) | -5% (inactive)
56 | CSC(=S)N/N=C/c1ccccc1 | 34% (active)
57 | CN(Cc1ccccc1)C1CCN(Cc2ccccc2[N+](=O)[O-])CC1 | -16% (inactive)
58 | CCOc1nc(-c2ccccc2)ccc1-c1noc(COC)n1 | -7% (inactive)
59 | O=C(NCc1ccco1)c1ccc(OCC2CCCO2)cc1 (centres undefined) | -22% (inactive)
60 | O=C(O)c1sccc1OCc1ccccc1 | -8% (inactive)
61 | O=[N+]([O-])c1cc(Cl)cc(/C=N/NC(=S)Nc2ccc(S(=O)(=O)N3CCOCC3)cc2)c1O | -3% (inactive)
62 | Cc1ccc(-c2csc3nc[nH]c(=S)c23)cc1 | 45% (active)
63 | CCOC(=O)c1sc(NC(=O)c2ccccc2C(=O)O)c(C(=O)OCC)c1C | -4% (inactive)
64 | NC(=O)c1nsc(C(=O)N(CC(=O)NCc2ccccc2)c2ccc(F)cc2)c1N | -22% (inactive)
65 | O=C(N/N=C/c1ccccn1)c1cc(-c2ccc(Br)cc2)nc2ccccc12 | -46% (inactive)
66 | Cc1ccc2c(CN3CCOCC3)cc(=O)oc2c1 | -14% (inactive)
67 | O=c1ccn(CCCBr)c(=O)[nH]1 | -8% (inactive)
68 | CCn1c(O)c(N=NC2=NC(=O)CS2)c2ccccc21 | 3% (active)
69 | COc1cc2c(cc1OC)CN(C(=O)c1ccc3nc[nH]c3c1)CC2 | -2% (inactive)
